Activity calls are given as the source filed them.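 Rule for the calls: active = compounds whose dose response marks them as Clk4 kinase inhibitors with a measurable half-maximal potency; inactive = the rest.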
Target: Dual specificity protein kinase CLK4 (Homo sapiens) (UniProt Q9HAZ1)
Assay: Kinase Inhibition Profile Study on Inhibitors of CDC-like Kinase 4
Settings: Reaction Biology radiometric kinase assay, 10 uM ATP
Description: NIH Molecular Libraries Probe Production Centers Network [MLPCN] NIH Chemical Genomics Center [NCGC] MLSCN Grant: 1R03MH084827-01 Assay Submitter (PI): Tom Misteli NCGC Assay Overview: Alternative splicing of pre-mRNAs plays a major role in the regulation of eukaryotic gene expression. Alternative splicing is now thought to be one of the primary reasons for the complexity of higher organisms leading to an average of three protein isoforms per gene. Aberrant splicing can lead to a number of diseases and is known to play a role in rare genetic diseases such as progeria syndrome. Hutchinson-Gilford Progeria Syndrome (HGPS) is a pediatric premature aging disease caused by a spontaneous mutation in the lamin A/C (LMNA) gene due to a single point mutation in the lamin A gene effecting 1 in 4 million people. To identify both specific splicing modulators of the lamin A gene as well as general splicing modulators, a cell-based HTS assay was developed using a minigene reporter system (AIDs, 1459 & 1487). […] The Clk family is part of the CMGC group of protein kinases which includes Dyrks and are essential kinases found in all eukaryotes. Clks have been implicated to play a role in the regulation of alternative splicing; while Dyrks, in particular over expression of Dyrk1A, has been linked to diseases as Down syndrome and Alzheimer disease. This AID summarizes the characterization of lead Clk4 inhibitors in a panel of these related kinases: Clk1, 2 & 3, DYRK1/DYRK1A, and DYRK1B. Potency against Clk4 was also confirmed in the panel.
All kinase reactions were performed using 10 uM ATP in the assay. 100% activity was taken from kinase reactions with DMSO alone (the vehicle used for compound stock solutions).

Chain of Dual specificity protein kinase CLK4 (Homo sapiens) (Q9HAZ1 whole entry, looked up): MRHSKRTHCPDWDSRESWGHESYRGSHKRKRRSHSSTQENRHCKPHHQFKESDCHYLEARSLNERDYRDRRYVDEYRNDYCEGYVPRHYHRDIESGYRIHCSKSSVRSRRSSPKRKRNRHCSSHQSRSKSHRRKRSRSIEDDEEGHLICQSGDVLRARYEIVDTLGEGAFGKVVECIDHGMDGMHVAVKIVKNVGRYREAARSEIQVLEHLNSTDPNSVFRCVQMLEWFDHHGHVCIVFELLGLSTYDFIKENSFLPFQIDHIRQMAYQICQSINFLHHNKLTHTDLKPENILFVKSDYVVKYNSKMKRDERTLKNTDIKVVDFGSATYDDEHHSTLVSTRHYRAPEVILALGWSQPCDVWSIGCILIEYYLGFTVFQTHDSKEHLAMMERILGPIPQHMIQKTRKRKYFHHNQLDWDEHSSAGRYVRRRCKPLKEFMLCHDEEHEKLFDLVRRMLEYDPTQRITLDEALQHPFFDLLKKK

Potency, active:
Cc1ccc(CNc2ncnc3ccc(-c4ccoc4C)cc23)o1 490 nM
CC(C)(C)CNc1ncnc2ccc(-c3ccc4c(c3)OCO4)cc12 70 nM
Cc1nc(CNc2ncnc3ccc(-c4ccoc4)cc23)cs1 340 nM
CCOC(=O)c1ccc(-c2ccc3ncnc(NCCc4cnc[nH]4)c3c2)o1 250 nM
CCOC(=O)c1ccc(-c2ccc3ncnc(NCc4ccc(C)o4)c3c2)o1 230 nM
CCOC(=O)c1ccc(-c2ccc3ncnc(NCc4ncc[nH]4)c3c2)o1 790 nM
COc1cccc(-c2ccc3ncnc(NCc4cccs4)c3c2)c1 1050 nM
c1csc(CNc2ncnc3ccc(-c4ccoc4)cc23)c1 249 nM
Cc1occc1-c1ccc2ncnc(NCCc3cnc[nH]3)c2c1 740 nM
c1coc(-c2ccc3ncnc(NCc4cccs4)c3c2)c1 1090 nM
Cc1nc(CNc2ncnc3ccc(-c4ccc5c(c4)OCO5)cc23)cs1 40 nM
Cc1nc(CN(C)c2ncnc3ccc(-c4ccc5c(c4)OCO5)cc23)cs1 11 nM
CCOC(=O)c1ccc(-c2ccc3ncnc(NCc4csc(C)n4)c3c2)o1 810 nM
c1nc(NCC2CCOC2)c2cc(-c3ccc4c(c3)OCO4)ccc2n1 (stereo unspecified) 29 nM
c1csc(CNc2ncnc3ccc(-c4ccc5c(c4)OCO5)cc23)c1 39 nM
Cc1nc(CNc2ncnc3ccc(-c4ccoc4C)cc23)cs1 850 nM
OCc1ccc(-c2ccc3ncnc(NCCc4cnc[nH]4)c3c2)o1 1290 nM
O=C(O)c1ccc(-c2ccc3ncnc(NCCc4cnc[nH]4)c3c2)o1 940 nM
c1nc(NCC2CCCC2)c2cc(-c3ccc4c(c3)OCO4)ccc2n1 90 nM
CN(Cc1ncc[nH]1)c1ncnc2ccc(-c3ccc4c(c3)OCO4)cc12 120 nM
c1nc(NCCc2cnc[nH]2)c2cc(-c3ccoc3)ccc2n1 840 nM
